Assay [1] in a line: qHTS assay for small molecule agonists of the antioxidant response element (ARE) signaling pathway (AID 651741; active = well fitted activation curve with a large enough effect in the signal ratio; the % refers to the signal ratio; also: % of control where 0% means no effect). In a few lines: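 Agonist activity is measured as ARE-driven beta-lactamase expression in a stable HepG2 reporter line, using 16 h compound treatment at 37 C and a FRET substrate fluorescence readout after 2 h.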
A short description of assay [2]: qHTS assay for small molecule activators of the p53 signaling pathway (AID 651743; active = well fitted activation curve with a large enough effect in the signal ratio, not every such curve was filed as active; the % refers to the signal ratio; also: series mostly up to about 92 µM; % of control where 0% means no effect). The settings on record: HCT-116 p53RE-bla, beta-lactamase FRET ratio, 16 h; activation: stronger effect = higher value. In a few lines:
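A beta-lactamase reporter under p53 response element control, stably carried by HCT-116 cells, reported pathway activation. Test compounds were applied for 16 hours at 37 C, and fluorescence was measured 2 hours after adding the B/G FRET substrate.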
Background: Quantitative high-throughput screening tests each substance at several concentrations.

A short description of assay [3]: qHTS assay for small molecule activators of the nuclear factor-kappa B (NF-kB) signaling pathway (AID 651749; active = well fitted activation curve with a large enough effect in the signal ratio; the % refers to the signal ratio; also: series mostly up to about 77 µM; % of control where 0% means no effect). The settings on record: NF-kB-bla ME-180 cells, beta-lactamase FRET ratio, 16 h; stronger effect = higher value. In a few lines:
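FRET-based beta-lactamase detection in ME-180 cells reports NF-kB response-element-driven transcription following overnight (16 hr) compound treatment.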

The nature of assay [4]: qHTS assay to identify small molecules that stimulate interleukin-8 (IL-8) secretion (AID 651758; active = well fitted activation curve with a large enough effect in the signal ratio; the % refers to the signal ratio; also: 0% is about no effect). In a few lines:
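Secreted IL-8 measured homogeneously by TR-FRET (two labelled anti-IL-8 antibodies, 1-3 h at room temperature) after a 16 h, 37 C compound treatment of THP-1 cells at 2000 cells/well.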

A short description of assay [5]: qHTS assay for environmental chemicals that activate the Aryl hydrocarbon Receptor (AhR) signaling pathway (AID 651777). Also: % of control where 0% means no effect; nearly all actives have a fitted effect of over 15% in size. Conditions: 1A2-DRE human hepatoma cells, luciferase, 24 h; activation: stronger effect = higher value. In a few lines: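 Induction of CYP1A2 transcription through AhR is detected by luciferase in 1A2-DRE hepatoma cells. Compounds or DMSO act for 24 hr at 37 C before a 30 min One-Glo step at room temperature.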

Assay [6] addresses Peroxisome proliferator-activated receptor alpha (Homo sapiens) (UniProt Q07869). Description: qHTS assay for small molecule agonists of the peroxisome proliferator-activated receptor alpha (PPARalpha) signaling pathway (AID 651778). Also: % of control where 0% means no effect. The settings on record: PathHunter PPARalpha complementation, chemiluminescence, 6 h; stronger effect = higher value. Put shortly:
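Chemiluminescence from complemented enzyme reported PPARalpha activation in cells after 6 hr of compound treatment at 37 C. The detection reagent was incubated for 60 min at room temperature, and compounds were scored as agonists.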

Assay [7] in a line: qHTS assay for small molecule agonists of the antioxidant response element (ARE) signaling pathway measured by Nrf2-dependant transcriptional activity (AID 720636; active = well fitted curve in the direction sought with a large enough effect in the repeat runs; an effect the other way counts as inactive or inconclusive;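 also: HepG2 cells with an ARE-driven luciferase reporter; % of control where 0% means no effect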). Put shortly:
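We exposed ARE-luc HepG2 cells, seeded in assay medium with 1% dialyzed FBS and allowed 6 hr to adhere, to test compounds overnight (16 hr, 37 C) before measuring luciferase with ONE-Glo.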

A short description of assay [8]: qHTS assay for small molecule antagonists of the retinoid-related orphan receptor gamma (ROR-gamma) signaling pathway - cell viability counter screen (AID 720652; active = well fitted curve in the direction sought with a large enough effect in the repeat runs; an effect the other way counts as inactive or inconclusive;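 also: CHO reporter cells with doxycycline-induced ROR-gamma expression; series mostly up to about 92 µM; compound exposure lasted 16 hr before ATP read; % is scaled to controls: 0 for no effect and ±100 for the full control effect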). Put shortly:
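ATP-based viability readout in the ROR-gamma reporter CHO cells after 16 hr compound exposure under doxycycline induction.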

Assay [9] in a line: qHTS assay for small molecule agonists of the antioxidant response element (ARE) signaling pathway measured by Nrf2-dependant transcriptional activity - cell viability counter screen (AID 720653; active = well fitted curve in the direction sought with a large enough effect in the repeat runs; an effect the other way counts as inactive or inconclusive; also: % is scaled to controls: 0 for no effect and ±100 for the full control effect). Conditions: ARE-bla HepG2 viability, CellTiter-Glo ATP luminescence, 16 h; stronger effect = lower value. In a few lines: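 Cytotoxicity counter screen: intracellular ATP quantified by CellTiter-Glo luminescence in the same ARE-bla HepG2 plates, after 16 h compound exposure and a 2 h beta-lactamase substrate step.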

Assay [10] addresses Nuclear receptor ROR-gamma (Homo sapiens) (UniProt P51449). Description: qHTS assay for small molecule antagonists of the retinoid-related orphan receptor gamma (ROR-gamma) signaling pathway (AID 651802). Also: nearly all actives have a fitted effect of over 60% in size. Also: potency is read from the fitted curve at half-maximal effect. In a few lines:
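Doxycycline-induced reporter activity in engineered CHO cells (TET-inducible ROR, RORE-LUC) was measured by luminescence after 16hr compound exposure at 37C.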

The nature of assay [11]: qHTS assay for small molecule disruptors of the mitochondrial membrane potential - 1 hr assay (AID 651754; calls by dose curve; also: potency is read from the fitted curve at half-maximal effect; nearly all actives have a fitted effect of over 35% in size). In a few lines:
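In this qHTS format, a 1 hr compound treatment of HepG2 cells precedes Mito-MPS staining, and membrane potential is judged from aggregate (red) against monomer (green) fluorescence intensity.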

The nature of assay [12]: qHTS assay for small molecule disruptors of the mitochondrial membrane potential - 5 hr assay (AID 651755; calls by dose curve; also: nearly all actives have a fitted effect of over 40% in size; also: potency is read from the fitted curve at half-maximal effect). Put shortly:
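Membrane-potential dye readout: red aggregate (540 ex/590 em) versus green monomer (490 ex/535 em) fluorescence after 30 min dye loading, following 5 hr compound exposure at 37C of overnight-plated HepG2 cells.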

Assay [13] concerns the target Arylsulfatase A (Homo sapiens) (UniProt P15289). Briefly: qHTS screen for enhancers of Arylsulfatase A (ASA1): LOPAC Validation Assay (AID 720538). Conditions: outcome: dose series up to 57.5 µM. Put shortly: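 MLD patient fibroblasts (SV40, ASA-I179S), 1536-well; adhere 6 hrs; cpd 48h, 37 degree C, 5% CO2; pNCS 0.5mM final in lysis buffer, 14h RT; stop 1N NaOH final; fluor. Ex525/Em598.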

Assay [14] can be described thus: qHTS for compounds that reverse cellular toxicity of Amyloid beta (A-beta) peptide in yeast: LOPAC Validation Assay (AID 720559).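 Also: plate controls were DMSO for no effect and equimolar ferric chloride plus clioquinol rescue for full effect.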 Put shortly:
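Medium dispensed, compounds pinned, A-beta yeast suspension added; plates held at 30 C for 48 hr; absorbance measured at 600 nm to gauge growth; values scaled between DMSO and FeCl3/clioquinol (equimolar) controls.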

The nature of assay [15]: qHTS for Activators of Parkin Expression: LOPAC Validation Assay (NLuc Reporter) (AID 720572). In a few lines: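 Compound effects on Parkin promoter activity were measured as NanoLuc luminescence after 24 h at 37 C. The neuronal reporter line also carried FLuc, which was read first. LOPAC compounds were tested at 7 concentrations, with normalization to DMSO (0%) and positive control (100%).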

A short description of assay [16]: qHTS for Activators of Parkin Expression: LOPAC Validation Assay (FLuc Reporter) (AID 720573). In a few lines: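 Cells seeded, 24 h; compounds pinned, 7-pt dose response; 24 h at 37 C/5% CO2; volume reduced; FLuc reagent 10 min RT; luminescence read. Normalization: DMSO = 0, positive control = 100%.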
The target of assay [17] is T1, Hexokinase-4 (Homo sapiens) + Glucokinase regulatory protein (Homo sapiens) (UniProt P35557+Q14397). Briefly: qHTS assay for inhibitors of recombinant human GCK-GKRP interaction: Diaphorase-coupled assay (AID 743205). In a few lines:
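25 mM Hepes pH 7.6, 5 mM glucose, 0.4 mM ATP, 4 U/ml G6PDH; 10 nM each GST-GCK/FLAG-GKRP. Kinetic fluorescence read, 1/min × 30 min. Normalized: DMSO ± enzyme = max/min.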

Assay [18] concerns the target T1, Hexokinase-4 (Homo sapiens) + Glucokinase regulatory protein (Homo sapiens). Briefly: qHTS assay for inhibitors of recombinant human GCK-GKRP interaction: ADP-Glo assay (AID 743206).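 Also: plate controls were DMSO plus enzyme for no effect and no enzyme for full effect.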 Put shortly: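 Pin-transferred compounds meet a 15 nM GST-GCK/15 nM FLAG-GKRP/2 uM S6P mix (dispense concentrations). ATP is then added to 0.4 mM final with 5 mM glucose, and the reaction runs 60 min at room temperature. ADP is quantified luminescently.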

For assay [19] the target is unchanged. Description: qHTS assay for inhibitors of recombinant human GCK-GKRP interaction: HTRF assay (AID 743207).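 Also: 0% = DMSO with GCK present and -100% = DMSO wells lacking GCK.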 Put shortly:
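5 nM GST-GCK + 5 nM FLAG-GKRP + 2 uM S6P, pH 7.1 buffer (25 mM Hepes, 2 mM MgCl2, 25 mM KCl, 1 mM DTT, Tween/BSA); pin-transferred cpd; anti-FLAG XL665/anti-GST K; 60 min RT; HTRF.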

Assay [20] in a line: HTS Assay for Allosteric Antagonists of the Human D2 Dopamine Receptor: Hit Validation in HTRF (AID 624455).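 Also: stable D1 dopamine receptor cell line scored for blocking the D1 response; % is scaled to controls: 0 for no effect and ±100 for the full control effect.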 Put shortly:
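Validation of hits used D1 receptor stably expressed in cells with HTRF detection of response inhibition; origin screen measured calcium flux following EC80 dopamine in a force-coupled, inducible Hek293 Trex D2 cell line.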

Values joined by “and” are separate entries in the source; they are usually repeats but may differ in a detail not shown here. Equal entries are not always repeated. Unmarked numbers belong to inactive results. Results filed as inconclusive are left out. Active and inactive are the calls of the source. Unless noted, calls follow the shape of the dose curve; as a rule, active = well fitted curve in the direction sought with a large enough effect; inconclusive = small, poorly fitted or top-dose-only effect, or another doubt; inactive = no such curve, though single readings can be large; an effect the other way counts as inactive or inconclusive.

Sequence of Peroxisome proliferator-activated receptor alpha (Homo sapiens) (Q07869 whole entry, looked up): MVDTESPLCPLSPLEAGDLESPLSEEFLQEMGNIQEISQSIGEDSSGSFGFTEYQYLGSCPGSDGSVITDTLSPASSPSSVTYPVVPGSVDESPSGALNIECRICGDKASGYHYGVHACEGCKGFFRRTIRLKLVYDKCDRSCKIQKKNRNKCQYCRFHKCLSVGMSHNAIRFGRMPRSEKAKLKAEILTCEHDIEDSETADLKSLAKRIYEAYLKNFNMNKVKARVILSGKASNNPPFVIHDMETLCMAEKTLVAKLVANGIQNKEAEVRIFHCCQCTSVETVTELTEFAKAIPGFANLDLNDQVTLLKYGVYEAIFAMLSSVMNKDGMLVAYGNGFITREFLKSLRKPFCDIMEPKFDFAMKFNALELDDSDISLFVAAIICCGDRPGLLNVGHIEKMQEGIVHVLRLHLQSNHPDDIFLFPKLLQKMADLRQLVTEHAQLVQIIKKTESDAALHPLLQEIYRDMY
T1 sequence (P35557 whole entry, looked up): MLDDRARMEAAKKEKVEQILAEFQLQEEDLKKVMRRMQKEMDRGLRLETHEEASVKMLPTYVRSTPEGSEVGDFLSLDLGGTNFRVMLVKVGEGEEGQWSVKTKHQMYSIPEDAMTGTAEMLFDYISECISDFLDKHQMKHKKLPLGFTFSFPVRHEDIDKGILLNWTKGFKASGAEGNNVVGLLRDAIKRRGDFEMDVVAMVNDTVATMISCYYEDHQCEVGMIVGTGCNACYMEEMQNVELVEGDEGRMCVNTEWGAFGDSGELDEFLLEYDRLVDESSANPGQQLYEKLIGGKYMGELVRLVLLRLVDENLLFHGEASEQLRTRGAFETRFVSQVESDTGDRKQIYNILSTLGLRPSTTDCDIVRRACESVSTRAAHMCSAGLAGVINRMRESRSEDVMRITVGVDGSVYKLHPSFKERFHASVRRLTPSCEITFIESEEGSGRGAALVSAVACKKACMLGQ
T1 sequence (Q14397 whole entry, looked up): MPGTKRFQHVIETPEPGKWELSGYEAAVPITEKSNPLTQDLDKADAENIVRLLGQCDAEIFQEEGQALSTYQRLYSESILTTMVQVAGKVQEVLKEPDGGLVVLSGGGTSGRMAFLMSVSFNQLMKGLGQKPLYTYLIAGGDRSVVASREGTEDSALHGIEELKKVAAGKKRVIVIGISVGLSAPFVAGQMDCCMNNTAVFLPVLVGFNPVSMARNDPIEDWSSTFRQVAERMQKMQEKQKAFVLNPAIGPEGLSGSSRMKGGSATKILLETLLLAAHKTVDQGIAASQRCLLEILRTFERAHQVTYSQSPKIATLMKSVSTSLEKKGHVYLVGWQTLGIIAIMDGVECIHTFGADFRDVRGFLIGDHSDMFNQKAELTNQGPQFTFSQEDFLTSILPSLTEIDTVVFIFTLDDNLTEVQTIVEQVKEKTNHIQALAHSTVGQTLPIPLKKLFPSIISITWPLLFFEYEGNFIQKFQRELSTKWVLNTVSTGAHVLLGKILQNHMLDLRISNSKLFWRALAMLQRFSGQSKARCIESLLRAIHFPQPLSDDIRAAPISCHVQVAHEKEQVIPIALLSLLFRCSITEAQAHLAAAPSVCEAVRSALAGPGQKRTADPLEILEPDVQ
Sequence of Nuclear receptor ROR-gamma (Homo sapiens) (P51449 whole entry, looked up): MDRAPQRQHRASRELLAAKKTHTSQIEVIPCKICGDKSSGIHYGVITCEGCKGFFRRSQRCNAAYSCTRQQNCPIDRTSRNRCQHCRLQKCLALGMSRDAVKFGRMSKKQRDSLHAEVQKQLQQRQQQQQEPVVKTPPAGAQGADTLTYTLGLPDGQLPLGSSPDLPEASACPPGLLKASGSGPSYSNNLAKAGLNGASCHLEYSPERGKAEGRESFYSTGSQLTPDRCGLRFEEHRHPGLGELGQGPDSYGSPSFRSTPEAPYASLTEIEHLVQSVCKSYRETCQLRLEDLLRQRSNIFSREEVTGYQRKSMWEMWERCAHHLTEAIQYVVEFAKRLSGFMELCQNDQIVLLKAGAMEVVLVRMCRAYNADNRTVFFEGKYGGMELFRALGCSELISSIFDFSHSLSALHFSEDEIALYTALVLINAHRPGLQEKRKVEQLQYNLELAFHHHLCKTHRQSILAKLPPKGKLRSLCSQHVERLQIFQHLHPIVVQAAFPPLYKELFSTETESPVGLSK
Sequence of Arylsulfatase A (Homo sapiens) (P15289 whole entry, looked up): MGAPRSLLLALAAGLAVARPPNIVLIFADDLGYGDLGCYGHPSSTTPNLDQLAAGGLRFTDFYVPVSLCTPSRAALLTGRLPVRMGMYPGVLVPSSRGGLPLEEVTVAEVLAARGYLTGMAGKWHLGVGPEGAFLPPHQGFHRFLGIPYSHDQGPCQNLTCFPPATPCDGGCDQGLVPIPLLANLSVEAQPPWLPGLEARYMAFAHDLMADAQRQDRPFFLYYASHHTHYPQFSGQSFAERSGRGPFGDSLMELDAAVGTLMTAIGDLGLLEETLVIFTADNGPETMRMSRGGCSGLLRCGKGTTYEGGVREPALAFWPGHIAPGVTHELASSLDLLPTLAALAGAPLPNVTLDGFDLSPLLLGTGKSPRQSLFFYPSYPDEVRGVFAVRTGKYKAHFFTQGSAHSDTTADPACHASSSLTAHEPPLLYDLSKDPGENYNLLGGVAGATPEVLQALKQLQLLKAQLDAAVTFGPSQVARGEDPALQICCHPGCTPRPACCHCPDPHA

Consider `NC(=O)c1ccccc1O`, for which the Potency result in assay [1] is “inactive”. Further, the activation in assay [2] is -1.87%; in assay [3], -1.49%; in assay [5], 2.51%. Also, the outcome in assay [4], in assay [7] and in assay [8] was inactive. Besides, the max response in [6] was 4.04%; in assay [9], -0.33%.

For `COc1ccc(C(=O)c2ccccc2)c(O)c1`, the activation was -2.61% and -3.01% in assay [2]; 0.344% and -5.21% in assay [3]; 8.63% and 11.4% in assay [5]. The max response is 1.86% and -0.894% in assay [6]; 6% and -1.76% in assay [9]. Besides, in assay [10], the Potency entry was “inactive”. The outcome in assay [8] was inactive.

In the case of `CCCCCCCCCCCCCCCC(=O)O`, the Potency entry in assay [1] is “inactive”. In addition, the activation in assay [2] was 1.38%; in [3] it was -0.401%; in assay [5], 0.499%. In addition, the call in assay [7] was inactive. Moreover, the max response in [9] is -12.5%.

On to `Oc1ccc(Cl)cc1Cc1cc(Cl)ccc1O`, for which, in [5], the activation was -1.39% and 3.39%. For the same compound, the outcome in assay [8] was inactive.

For the compound `COc1cc([C@H]2Oc3cc([C@H]4Oc5cc(O)cc(O)c5C(=O)[C@@H]4O)ccc3O[C@@H]2CO)ccc1O`, the activation is -9.47% in [2] and 0.406% in assay [5]. Further, the Potency in [11] was 18.8 µM (active); in assay [12] it was 26.6 µM (active). The max response is -8.58% in [6] and -21.7% in [9]. Further, the call in [7] and in [8] was inactive.

`NC(N)=NCc1cccc(I)c1`: the result in [13], in assay [14], in assay [15], in [16], in [17] and in assay [18] was inactive. Further, the outcome in assay [19] was inactive.

On to `CCCCCCCCCCCCCCCCO`, for which the Potency entry in assay [1] is “inactive”. For the same compound, the activation is -1.7% in assay [3] and 1.7% in assay [5]. The max response was 0.0651% in assay [6] and -4.14% in [9]. In addition, in [7], the call was inactive.

Turning to `CCCCC(CC)COC(=O)c1ccc(N(C)C)cc1` (stereo unspecified), the activation in [2] is 0.436% and -4.01%; in [3] it was -1.46% and -0.821%; in assay [5], 8.87% and 0.16%. The Potency in assay [11] was 7.5 µM (active). Further, the Potency result in [12] was “inactive”. For the same compound, the max response in assay [6] was 0.44% and -4.46%; in assay [9] it was 0.308% and -6.35%. For the same compound, the compound was classed as inactive in assay [7] and in assay [8].

For `CCCCCCCCOc1ccc(C(=O)c2ccccc2)c(O)c1`, the Potency entry in assay [1] is “inactive”. For the same compound, the activation in assay [2] is -0.0929%; in assay [3], -6.3%; in assay [5] it was -9.5%. In addition, in assay [7], the compound was classed as inactive. For the same compound, the max response in assay [9] is -12.5%.

As to `CCOC(=O)[C@H](CCc1ccccc1)N[C@@H](C)C(=O)N1[C@H](C(=O)O)C[C@H]2CCCC[C@@H]21`, the compound was called inactive in assay [20], in assay [14], in assay [15], in assay [16], in assay [17] and in assay [18]. Besides, the outcome in assay [19] was inactive.

Take `CC(C)(C)NC[C@H](O)COc1nsnc1N1CCOCC1`: the outcome in assay [20], in assay [14], in assay [15], in assay [16], in [17] and in assay [18] was inactive. The result in assay [19] was inactive.

As for `CN=C(N)NCCC[C@H](N)C(=O)O`, the result in assay [20], in assay [14], in [15], in [16], in [17] and in assay [18] was inactive. For the same compound, the result in assay [19] was inactive. Also, the outcome in assay [13] is “inactive; inhibitor; fitted 0.0054 uM”.

With `CCCN(CCC)S(=O)(=O)c1ccc(C(=O)O)cc1`, the Potency result in assay [1] and in assay [10] was “inactive” in each case. The activation in assay [2] was -0.245% and -0.015%; in assay [3] it was 0.183% and -3.09%; in assay [5], -1.19% and -0.648%. The max response in assay [6] is -6.45% and -0.148%; in assay [9], 9.27% and -1.08%. Also, the result in assay [7] and in [8] was inactive.

For the compound `COc1ccc(C(Cl)=C(c2ccc(OC)cc2)c2ccc(OC)cc2)cc1`, the results for the activation in assay [2], in assay [3] and in assay [5] were 2.35%, 3.39% and -0.915%, respectively. The values for the Potency in [11], in [12] and in assay [10] were 15 µM (active), 18.8 µM (active) and 18.8 µM (active), respectively. The figures for the max response in [6] and in [9] were -4.66% and -11.1%, respectively. In addition, the call in assay [7] was inactive.

With `C#C[C@]1(O)CC[C@H]2[C@@H]3CCC4=Cc5oncc5C[C@]4(C)[C@H]3CC[C@@]21C`, the activation is -3.96% in assay [2], 0.141% in assay [3] and 0.604% in assay [5]. The max response in [6] is -4.33%; in assay [9], 1.42%. Also, the call in assay [7] was inactive.

The record behind these values is PubChem BioAssay (NCATS).
